One assay relates to AAK1. Also noted: species or system human, MV4-11 + K-562 + COLO205 + SK-N-BE2 + OVCAR-8. The conditions noted are these: read-out: apparent Kd, n = 1.
For a further assay, the system named is BMP2K. Also noted: species or system human, MV4-11 + K-562 + COLO205 + SK-N-BE2 + OVCAR-8. The conditions noted are these: read-out: apparent Kd, n = 1.
The subject of the next assay is CLK1. The arrangement: species or system human, MV4-11 + K-562 + COLO205 + SK-N-BE2 + OVCAR-8. The note with it: read-out: apparent Kd, n = 1.
The test system of a further assay is CLK4. The arrangement: species or system human, MV4-11 + K-562 + COLO205 + SK-N-BE2 + OVCAR-8. The conditions noted are these: read-out: apparent Kd, n = 1.
The subject of another assay is CSNK2A1;CSNK2A3. Also noted: species or system human, MV4-11 + K-562 + COLO205 + SK-N-BE2 + OVCAR-8. The conditions noted are these: read-out: apparent Kd, n = 1.
The test system of the next assay is CSNK2A2. The arrangement: species or system human, MV4-11 + K-562 + COLO205 + SK-N-BE2 + OVCAR-8. The conditions noted are these: read-out: apparent Kd, n = 1.
A further assay deals with FLT3. The arrangement: species or system human, MV4-11 + K-562 + COLO205 + SK-N-BE2 + OVCAR-8. The conditions noted are these: read-out: apparent Kd; compound concentrations:100 nM and 1000 nM (sheet 'Samples'); n = 1.
In a further assay the test system is FLT4. Also noted: species or system human, MV4-11 + K-562 + COLO205 + SK-N-BE2 + OVCAR-8. The conditions noted are these: read-out: apparent Kd, n = 1.
In the next assay the test system is GAK. Also noted: species or system human, MV4-11 + K-562 + COLO205 + SK-N-BE2 + OVCAR-8. The conditions noted are these: read-out: apparent Kd, n = 1.
In the next assay the test system is MELK. Also noted: species or system human, MV4-11 + K-562 + COLO205 + SK-N-BE2 + OVCAR-8. The note with it: read-out: apparent Kd; compound concentrations:100 nM and 1000 nM (sheet 'Samples'); n = 1.
The test system of another assay is NUAK1. Also noted: species or system human, MV4-11 + K-562 + COLO205 + SK-N-BE2 + OVCAR-8. The conditions noted are these: read-out: apparent Kd, n = 1.
A further assay addresses Q6ZSR9 (human, UniProt Q6ZSR9). Also noted: species or system MV4-11 + K-562 + COLO205 + SK-N-BE2 + OVCAR-8. The note with it: read-out: apparent Kd, n = 1.
The next assay concerns RET. Also noted: species or system human, MV4-11 + K-562 + COLO205 + SK-N-BE2 + OVCAR-8. The note with it: read-out: apparent Kd, n = 1.
The next assay has as its system SIK2. Also noted: species or system human, MV4-11 + K-562 + COLO205 + SK-N-BE2 + OVCAR-8. The conditions noted are these: read-out: apparent Kd, n = 1.
A further assay has as its system GSK3A. Also noted: species or system human, MV4-11 + K-562 + COLO205 + SK-N-BE2 + OVCAR-8. The note with it: read-out: apparent Kd, n = 1.
The subject of a further assay is GSK3B. The arrangement: species or system human, MV4-11 + K-562 + COLO205 + SK-N-BE2 + OVCAR-8. The conditions noted are these: read-out: apparent Kd, n = 1.
Another assay concerns PAK4. Also noted: species or system human, MV4-11 + K-562 + COLO205 + SK-N-BE2 + OVCAR-8. The note with it: read-out: apparent Kd, n = 1.
A further assay concerns PKN1. The arrangement: species or system human, MV4-11 + K-562 + COLO205 + SK-N-BE2 + OVCAR-8. The note with it: read-out: apparent Kd, n = 1.
For assay [1], the system named is PKN3. The arrangement: species or system human, MV4-11 + K-562 + COLO205 + SK-N-BE2 + OVCAR-8. The conditions noted are these: read-out: apparent Kd, n = 1.
For assay [2], the system named is PKN3. The conditions noted are these: hek293t cells.
Setting [3] is: compound concentrations:100 nM and 1000 nM (sheet 'Samples').

Each structure is given as a SMILES string. Where two headings read alike, the source gives them in different places.
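Throughout, for IC50: NanoBRET target engagement in HEK293T cells transiently expressing full-length PKN3 with C-terminal NanoLuc, displacement of fluorescent tracer K5 (500 nM), BRET read after 2 h equilibration at 37 °C.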

Chain of Q6ZSR9 (Q6ZSR9 whole entry, looked up): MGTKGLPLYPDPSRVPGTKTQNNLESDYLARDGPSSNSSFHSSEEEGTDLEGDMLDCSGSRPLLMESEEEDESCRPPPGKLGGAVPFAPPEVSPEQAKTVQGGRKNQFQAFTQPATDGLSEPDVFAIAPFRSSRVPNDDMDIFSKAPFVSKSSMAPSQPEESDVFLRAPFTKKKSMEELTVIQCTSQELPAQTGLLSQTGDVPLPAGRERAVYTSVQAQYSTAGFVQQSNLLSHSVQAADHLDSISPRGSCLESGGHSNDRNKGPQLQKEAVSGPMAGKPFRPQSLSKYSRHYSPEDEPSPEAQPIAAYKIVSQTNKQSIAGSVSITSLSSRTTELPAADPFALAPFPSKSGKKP

On to `CNC(=O)c1ccccc1Nc1nc(Nc2ccc(N3CCOCC3)cc2)ncc1Cl.Cl` [GSK1576028A], for which the potency estimated from few doses in the assay on AAK1 (setting [3]) is 142 nM; with BMP2K (setting [3]), 1140 nM; in the assay with CLK1 (setting [3]), 260 nM; in the assay with CLK4 (setting [3]), 321 nM; in the assay on CSNK2A1;CSNK2A3 (setting [3]), 59.3 nM; in the assay on CSNK2A2 (setting [3]) it was 24.4 nM. Moreover, the potency estimated from few doses in the assay with FLT3 is 616 nM; with FLT4 (setting [3]) it was 309 nM; with GAK (setting [3]), 90.3 nM; in the assay on MELK, 2220 nM; in the assay on NUAK1 (setting [3]), 92.2 nM; with Q6ZSR9 (setting [3]), 116 nM. The potency estimated from few doses with RET (setting [3]) was 93.9 nM; with SIK2 (setting [3]), 611 nM.
As to `Cl.Nc1c(C(=O)c2cccc(C#CCN3CCCCC3)c2)cnn1-c1ccc(F)cc1` [RO1154461-001], the potency estimated from few doses was 607 nM with AAK1 (compound concentrations: 100 nM and 1000 nM (sheet 'Samples'), CATDS: 1.4474046603820999E-2); 1000 nM in the assay on BMP2K (compound concentrations: 100 nM and 1000 nM (sheet 'Samples'), CATDS: 1.20459910405703E-2); 552 nM with CLK1 (compound concentrations: 100 nM and 1000 nM (sheet 'Samples'), CATDS: 1.5060802907151999E-2); 679 nM in the assay with CLK4 (compound concentrations: 100 nM and 1000 nM (sheet 'Samples'), CATDS: 1.3844573276346099E-2); 1140 nM in the assay on CSNK2A1;CSNK2A3 (compound concentrations: 100 nM and 1000 nM (sheet 'Samples'), CATDS: 1.1541786487004701E-2); 1330 nM in the assay on CSNK2A2 (compound concentrations: 100 nM and 1000 nM (sheet 'Samples'), CATDS: 1.10304448511726E-2). The potency estimated from few doses in the assay on FLT4 (compound concentrations: 100 nM and 1000 nM (sheet 'Samples'), CATDS: 1.33586959494144E-2) is 746 nM; in the assay on GAK (compound concentrations: 100 nM and 1000 nM (sheet 'Samples'), CATDS: 4.3588593109949197E-2) it was 81.4 nM; with GSK3A (compound concentrations: 100 nM and 1000 nM (sheet 'Samples'), CATDS: 3.2177955723616897E-2) it was 129 nM; in the assay on GSK3B (compound concentrations: 100 nM and 1000 nM (sheet 'Samples'), CATDS: 1.7633019943865499E-2) it was 387 nM; with NUAK1 (compound concentrations: 100 nM and 1000 nM (sheet 'Samples'), CATDS: 1.03638923622048E-2), 1670 nM; in the assay on PAK4 (compound concentrations: 100 nM and 1000 nM (sheet 'Samples'), CATDS: 1.4039072021364001E-2), 656 nM. The potency estimated from few doses with PKN1 (compound concentrations: 100 nM and 1000 nM (sheet 'Samples'), CATDS: 1.0439948324783401E-2) was 1630 nM; in the assay with PKN3 [1] (compound concentrations: 100 nM and 1000 nM (sheet 'Samples'), CATDS: 1.05012639622415E-2), 1590 nM; with Q6ZSR9 (compound concentrations: 100 nM and 1000 nM (sheet 'Samples'), CATDS: 1.44791042777868E-2) it was 607 nM; in the assay on RET (compound concentrations: 100 nM and 1000 nM (sheet 'Samples'), CATDS: 1.69120998976478E-2) it was 424 nM; in the assay on SIK2 (compound concentrations: 100 nM and 1000 nM (sheet 'Samples'), CATDS: 1.66377583432985E-2), 439 nM.
In the case of `CCn1c(-c2nonc2N)nc2c(C#CC(C)(C)O)nc(OCCNC)cc21.Cl` [GSK949675A], the potency estimated from few doses is 70.4 nM in the assay on GSK3A (setting [3]); 91.5 nM in the assay on GSK3B (setting [3]); 736 nM in the assay on PAK4 (setting [3]); 675 nM in the assay on PKN1 (setting [3]); 2.48 nM in the assay with PKN3 [1] (setting [3]). Also, the IC50 in the assay on PKN3 [2] (read-out: Average, SD, n = 4) worked out at 669 nM; in the assay with PKN3 [2] (read-out: Rep 1), 1950 nM; in the assay on PKN3 [2] (read-out: Rep 2), 441 nM; in the assay with PKN3 [2] (read-out: Rep 3) it was 149 nM; in the assay with PKN3 [2] (read-out: Rep 4) it was 136 nM.
For the molecule `CCn1c(-c2nonc2N)nc2c(C#CCN)ncc(OCCCN)c21.O=C(O)C(F)(F)F` [GSK561866B], the potency estimated from few doses is 65.5 nM in the assay with PKN1 (compound concentrations: 100 nM and 1000 nM (sheet 'Samples'), CATDS: 0.15879588217707499); 5.21 nM in the assay on PKN3 [1] (compound concentrations: 100 nM and 1000 nM (sheet 'Samples'), CATDS: 0.49894757840635401). The IC50 is 7970 nM in the assay on PKN3 [2] (read-out: Average, SD, n = 4); 13000 nM in the assay on PKN3 [2] (read-out: Rep 1); 11200 nM with PKN3 [2] (read-out: Rep 2); 4910 nM in the assay with PKN3 [2] (read-out: Rep 3); 2820 nM in the assay on PKN3 [2] (read-out: Rep 4).

The values above are taken from paper PMC11062922 (Nature Chemical Biology, 2023).
